MazEF act: activators of E. coli MazEF toxin-antitoxin RNase, primary screen, biochemical, fluorescence, uHTS; Endoribonuclease toxin MazF (Escherichia coli (strain K12)), P0AE70; FAM/BHQ RNA-DNA oligo cleavage fluorescence, 5 h; actives 0.32% (n = 350,000); activation, % at 20 µM; AID 504720, 2011; in the data active = activation above about 50%
Autofluor counter: counter-screen for toxin protease inhibitors: compound fluorescence; actives 3.1% (n = 360,000); fluorescence intensity (test concentration not listed); compound autofluorescence counterscreen, microsphere flow cytometry; stronger effect = higher value; in the data active = fluorescence intensity above about 16000; inconclusive = no clear call, values can overlap the other calls
BoNT-F LC inh: BoNT/F light chain protease inhibitors, primary screen, biochemical, flow cytometry, MLPCN library; AID 588497, 2011; actives 0.22% (n = 360,000); inhibition, % at 10 µM; Multiplex microsphere protease cleavage assay; in the data active = inhibition above about 35%, passing the limit was not always enough; inconclusive = no clear call, values can overlap the other calls; also: plate controls were buffer without enzyme for full effect and enzyme alone for no effect
Anthrax LF prot: Bacillus anthracis LF protease inhibitors, primary screen, biochemical, multiplex microsphere, MLPCN library; Lethal factor (Bacillus anthracis), P15917; multiplex microsphere protease cleavage assay; inhibition, % at 10 µM; actives 0.12% (n = 360,000); AID 588501, 2011; also: plate controls were buffer without enzyme for full effect and enzyme alone for no effect
Target sequence (P15917 whole entry, looked up): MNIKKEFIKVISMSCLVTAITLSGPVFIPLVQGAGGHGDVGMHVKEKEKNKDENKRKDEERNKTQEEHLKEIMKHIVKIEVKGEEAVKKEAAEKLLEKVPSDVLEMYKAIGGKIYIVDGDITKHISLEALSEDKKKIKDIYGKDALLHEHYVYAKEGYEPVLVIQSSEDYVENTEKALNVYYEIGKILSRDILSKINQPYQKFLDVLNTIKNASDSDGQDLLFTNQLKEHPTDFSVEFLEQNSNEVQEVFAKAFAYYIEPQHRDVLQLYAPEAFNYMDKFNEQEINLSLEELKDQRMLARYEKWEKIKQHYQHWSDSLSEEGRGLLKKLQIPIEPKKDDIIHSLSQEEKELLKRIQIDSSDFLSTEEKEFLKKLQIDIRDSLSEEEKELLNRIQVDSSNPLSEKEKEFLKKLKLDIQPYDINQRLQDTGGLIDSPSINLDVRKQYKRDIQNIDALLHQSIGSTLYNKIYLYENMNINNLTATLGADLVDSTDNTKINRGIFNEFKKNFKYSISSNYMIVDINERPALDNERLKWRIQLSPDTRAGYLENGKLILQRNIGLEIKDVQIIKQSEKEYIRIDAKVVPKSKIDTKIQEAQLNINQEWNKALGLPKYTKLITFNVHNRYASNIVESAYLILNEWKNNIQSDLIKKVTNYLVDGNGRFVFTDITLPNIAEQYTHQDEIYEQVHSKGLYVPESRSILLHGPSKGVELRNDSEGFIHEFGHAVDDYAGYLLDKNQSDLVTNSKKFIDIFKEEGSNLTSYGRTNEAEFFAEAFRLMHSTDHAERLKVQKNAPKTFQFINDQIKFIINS
BoNT-A LC inh2: BoNT/A light chain protease inhibitors, primary screen, biochemical, flow cytometry, MLPCN library | actives 0.17% (n = 360,000) | Botulinum neurotoxin type A light chain protease (Clostridium botulinum A str. ATCC 3502) | multiplex microsphere protease substrate cleavage | inhibition, % at 10 µM; also: plate controls were buffer without enzyme for full effect and enzyme alone for no effect
* marks the source's active call; other numbers are inactive results; ? = inconclusive; nt = no result shown. Most compounds without a hit are left out; they make up all but 3.7% or so of the library. Rule as the data show it, unless noted: active = inhibition above about 30%; inconclusive = no clear call, values can overlap the other calls; inactive = below that.

SMILES	MazEF act	Autofluor counter	BoNT-F LC inh	Anthrax LF prot	BoNT-A LC inh2
CO/N=C/c1ccc(N2CCN(C(=O)c3ccc(C)cc3)CC2)c([N+](=O)[O-])c1	2	24171*	-4	-5	-4
CCOC(=O)c1ccc(NC(=O)Cn2nnc(-c3ccc(F)cc3)n2)cc1	-1	23033*	-2	0	-2
COc1ccc(OCCC(=O)OCC(=O)NC(=O)NC(C)C)cc1	8	nt	nt	nt	nt
COc1ccc(-c2cnn3c(N)c(S(=O)(=O)c4ccccc4)cnc23)cc1	-7	20604*	-2	-3	-1
COc1ccc(S(=O)(=O)N2CCC(NC(=O)Nc3ccc(C)cc3)CC2)cc1	-2	20464*	5	-6	?
CCN(CC)CCCOC(=O)C(OC(C)C)(c1ccccc1)c1ccccc1	13	?	43*	-22	36*
CC(Nc1nc(-c2ccccc2)nc2ccccc12)c1ccccc1 (centres undefined)	5	6147	-1	-1	0
C#CCNc1cc(C)nc2ncnn12	9	24731*	-5	0	?
Cc1cc(=O)[nH]c(SCC(=O)Nc2ccccc2C#N)c1C#N	-6	21510*	6	-1	3
Cc1ccc(OC(=O)c2ccc(N3CCOCC3)c([N+](=O)[O-])c2)cc1	-9	19491*	3	-5	3
O=C1NN(c2ccccc2)C(=O)/C1=C\c1ccccc1OCC(=O)N1CCOCC1	-3	21121*	4	-17	5
CCOC(=O)c1sc(=S)n(-c2cc(OC)ccc2OC)c1N	7	2436	-8	0	0
Cc1nc2ccc(S(=O)(=O)Nc3ccccc3C)cc2s1	9	17531*	-8	-4	-5
Cc1sc2nc(SCC(=O)C(C)(C)C)n(Cc3ccco3)c(=O)c2c1C	5	22551*	-1	-3	1
Cc1ccc2nc(C(Cl)(Cl)Cl)nc(N/N=C/c3ccc([N+](=O)[O-])cc3)c2c1	55*	3981	-9	-2	2
CSc1nnnn1-c1c(C)cccc1C	2	4505	1	-4	-1
CCOc1ncccc1C(=O)OCC(=O)Nc1ncc(C(F)(F)F)cc1Cl	12	5009	9	2	0
C=C1N(CCCCCC(=O)O)C(=O)OC12CCCCC2	6	22385*	1	2	1
Nc1cc(N2CCCCC2)c(Cl)cc1[N+](=O)[O-]	5	21335*	6	-12	?
COc1cc2c(cc1OC)C(C)N(S(=O)(=O)c1ccc(C)cc1)CC2 (centres undefined)	4	3602	-4	4	0
CCOC(=O)C1(Cc2cccc(Cl)c2)CCCN(C(=O)CCSC)C1 (centres undefined)	2	3526	?	4	3
COc1ccc(CNC(=O)Cn2nc(C(F)(F)F)c3c2CCC3)cc1	4	8974	-5	-17	0
O=C(Nc1cccc2ncccc12)c1ccc(F)cc1	3	2654	-7	-1	-1
ONC(=Nc1ccccc1)c1ccc(Cl)cc1	6	21077*	4	-1	2
O=c1cc(/C=C/c2ccccc2)oc2ccccc12	-6	22100*	6	1	?
SMILES	MazEF act	Autofluor counter	BoNT-F LC inh	Anthrax LF prot	BoNT-A LC inh2
O=C(Nc1ccc(Cl)cc1)N1CCN(c2ccc3nnc(-c4ccc(F)cc4)n3n2)CC1	-13	17296*	-8	-5	-3
O=C(O)c1cccc(COc2ccccc2Cl)c1	-7	22141*	2	-3	4
Nc1c(N(CCC2=CCCCC2)C(=O)c2ccc([N+](=O)[O-])o2)c(=O)[nH]c(=O)n1Cc1ccccc1	-5	nt	nt	nt	nt
O=C(CN1CCN(C(=O)C2CCCO2)CC1)Nc1ccc(Cl)c(Cl)c1 (centres undefined)	-5	5242	2	-2	0
Cc1ccc2c(c1)N(CC(=O)c1cccc(Cl)c1)C(=O)C(C)O2 (centres undefined)	13	23986*	-2	-4	-2
NC(=O)C1CCN(Cc2nc3ccccc3c(=O)[nH]2)CC1	3	23828*	-1	1	0
O=C(Nc1ccc(Cl)c(Cl)c1)c1ccccc1	1	4038	-7	-7	0
Cc1ccc(C(=O)NN2C(=O)/C(=C/c3cn(C)c4ccccc34)SC2=S)cc1	-41	2904	23	26	43*
CCN(CC(=O)N1CCCC1)S(=O)(=O)c1ccc2ccccc2c1	-8	3674	-12	-3	-1
O=c1nc2sc3ccccc3n2c(=O)n1-c1ccc(Cl)cc1	-1	3826	0	1	0
Cc1ccc(S(=O)(=O)NCC(=O)OCC(=O)NC2CCCCC2)cc1	8	3015	-6	-7	0
Cc1cc2cc(CNC(=O)c3cccc([N+](=O)[O-])c3)ccc2n1C	10	4361	-9	-6	2
CC(Oc1ccccc1F)C(=O)NNC(=O)c1cc2ccccc2o1 (centres undefined)	7	4473	-5	-1	-1
COc1cccc(NC(=O)CN(C)C(=O)c2ccc(-c3ccccc3Cl)o2)c1	-3	5446	8	0	2
Cc1ccccc1N1C(=O)C2ON(c3ccccc3)C(c3cccnc3)C2C1=O (centres undefined)	-8	5262	-5	1	0
CCOC(=O)C1=C(c2ccccc2)N=c2s/c(=C\c3ccc(O)cc3)c(=O)n2C1c1cccs1 (centres undefined)	-26	10458	5	21	15
CC(=O)Nc1ccc(S(=O)(=O)N(C)CC(=O)OCC(=O)N(C)c2ccccc2)cc1	1	5244	-6	-2	2
CN1CCC(N(C)C(=O)CCc2nc3ccccc3n2-c2ccccc2)CC1	4	4100	-1	1	0
Cc1ccccc1N(C(=O)c1snc(C(N)=O)c1N)C(C(=O)NCC1CCCO1)c1ccc(F)cc1 (centres undefined)	5	3579	-9	10	0
Cc1csc(NC(=O)CSc2nc3ccccc3c(=O)[nH]2)n1	-15	10517	8	16	0
O=C(O)c1cc(NCc2ccc(F)cc2)ccc1N1CCOCC1	-1	3387	-7	-3	1
O=C(Nc1nc2n(n1)C(c1ccccc1)CC(c1ccc(Cl)cc1)N2)c1ccco1 (centres undefined)	10	2618	-11	-1	0
CCS(=O)(=O)c1ccc2oc(Nc3cc(C)cc(C)c3)nc2c1	1	20341*	-2	-2	-1
CCCCn1c(SCC(=O)Nc2nnc(C(C)C)s2)nc2c1c(=O)n(C)c(=O)n2C	-1	20755*	1	0	0
